The source made the active and inactive calls. Rule for the calls: active = hit-call score of the fitted dose curve at least 0.9, where 1 is the maximum; inactive = score below 0.9.
Legend:
[1] = read-out: Plasminogen activator inhibitor-1 (PAI1), SERPINE1 (gene 5054); experiment: BSK_hDFCGF_PAI1: BioMAP Diversity Plus: hDFCGF Assay for Plasminogen activator inhibitor-1 (PAI1) Biomarker Activity (AID 2283066); details: primary human foreskin fibroblasts; actives raise or lower the signal
In short: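 PAI-1 levels in human dermal foreskin fibroblasts were quantified by ELISA 24 h after dosing, with gain or loss analysed against DMSO. Overt cytotoxicity was checked by sulforhodamine B total-protein staining in parallel cultures.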

[2] = read-out: Interferon-gamma inducible Protein 10 (IP10), CXCL10 (gene 3627); experiment: BSK_KF3CT_IP10: BioMAP Diversity Plus: KF3CT Assay for Interferon-gamma inducible Protein 10 (IP10) Biomarker Activity (AID 2283068); details: primary human keratinocytes with fibroblasts; actives raise or lower the signal
In short: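 Signal is secreted/surface IP-10 by ELISA in a human primary skin co-culture of keratinocytes and foreskin fibroblasts, taken 24 h post-dosing; DMSO served as negative control.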

[3] = BSK_KF3CT_SRB: Viability Assessment in the BioMAP Diversity Plus: KF3CT Assay (AID 2283069); details: primary human keratinocytes with fibroblasts;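 note: fitted for both signal gain and loss against DMSO baseline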
In short: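 Overt cytotoxicity is assessed as total protein by sulforhodamine B staining in parallel human skin co-cultures at 24 h after dosing. DMSO serves as negative control and baseline.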

[4] = read-out: Interleukin-1 alpha (IL1a), IL1A (gene 3552); experiment: BSK_KF3CT_IL1a: BioMAP Diversity Plus: KF3CT Assay for Interleukin-1 alpha (IL1a) Biomarker Activity (AID 2283070); details: primary human keratinocytes with fibroblasts; actives raise or lower the signal
In short: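 Readout is IL-1a level by ELISA, compared bidirectionally with DMSO as baseline. Cells: human keratinocytes co-cultured with foreskin fibroblasts, harvested 24 h post-dose.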

[5] = read-out: TIMP metallopeptidase inhibitor 2 (TIMP2), TIMP2 (gene 7077); experiment: BSK_KF3CT_TIMP2: BioMAP Diversity Plus: KF3CT Assay for TIMP metallopeptidase inhibitor 2 (TIMP2) Biomarker Activity (AID 2283071); details: primary human keratinocytes with fibroblasts; actives raise or lower the signal
In short: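 TIMP-2 measured by ELISA at 24 h in human keratinocyte/fibroblast primary co-cultures exposed to chemicals. Both increases and decreases were fitted against DMSO. Parallel cultures were stained with SRB for total protein as an overt-cytotoxicity check.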

[6] = read-out: Transforming growth factor beta 1 (TGFb1), TGFB1 (gene 7040); experiment: BSK_KF3CT_TGFb1: BioMAP Diversity Plus: KF3CT Assay for Transforming growth factor beta 1 (TGFb1) Biomarker Activity (AID 2283072); details: primary human keratinocytes with fibroblasts; actives raise or lower the signal
In short: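 ELISA quantifies TGF-b1 at 24 h post-dose in a primary human skin co-culture of keratinocytes and fibroblasts, with gain or loss judged against DMSO. Parallel SRB total-protein staining flags overt cytotoxicity.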

[7] = read-out: C-C motif chemokine 2 (Homo sapiens) (UniProt P13500); experiment: BSK_KF3CT_MCP1: BioMAP Diversity Plus: KF3CT Assay for Monocyte Chemoattractant Protein 1 (MCP1/CCL2) Biomarker Activity (AID 2283073); details: primary human keratinocytes with fibroblasts; actives raise or lower the signal
In short: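 Human keratinocyte–foreskin fibroblast co-culture; MCP-1 measured by ELISA 24 h after dosing. Bidirectional fit vs DMSO; cytotoxicity tracked by SRB total protein in parallel cultures.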

[8] = read-out: Matrix Metallopeptidase 9 (MMP9), MMP9 (gene 4318); experiment: BSK_KF3CT_MMP9: BioMAP Diversity Plus: KF3CT Assay for Matrix Metallopeptidase 9 (MMP9) Biomarker Activity (AID 2283074); details: primary human keratinocytes with fibroblasts; actives raise or lower the signal
In short: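 Values come from bidirectional fitting relative to DMSO of MMP-9 levels, which were measured by ELISA. Measurements were taken 24 h after chemical dosing of a keratinocyte and foreskin fibroblast co-culture.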

[9] = read-out: urokinase plasminogen activator (uPA), PLAU (gene 5328); experiment: BSK_KF3CT_uPA: BioMAP Diversity Plus: KF3CT Assay for urokinase plasminogen activator (uPA) Biomarker Activity (AID 2283075); details: primary human keratinocytes with fibroblasts; actives raise or lower the signal
In short: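 Values derive from bidirectional fitting against DMSO controls. Keratinocyte/foreskin fibroblast co-cultures received chemical; 24 h later uPA was detected by ELISA, with SRB total-protein staining in parallel wells for overt cytotoxicity.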

CD40, CD40 (gene 958) = experiment: BSK_LPS_CD40: BioMAP Diversity Plus: LPS Assay for CD40 Biomarker Activity (AID 2283076); details: primary human HUVEC with PBMC; actives raise or lower the signal
In short: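 HUVEC plus PBMC co-culture stimulated with LPS; CD40 quantified by ELISA 24 h after compound dosing. Fitting was bidirectional relative to DMSO. SRB staining of parallel cultures flagged overt cytotoxicity.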

[10] = read-out: E-selectin (Homo sapiens) (UniProt P16581); experiment: BSK_LPS_Eselectin: BioMAP Diversity Plus: LPS Assay for Eselectin Biomarker Activity (AID 2283077); details: primary human HUVEC with PBMC; actives raise or lower the signal
In short: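 Human umbilical vein endothelial cells co-cultured with PBMC under LPS stimulation; cell-surface E-selectin measured by ELISA 24 h after dosing. Change in either direction versus DMSO, with SRB total-protein staining in parallel cultures for cytotoxicity.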

[11] = read-out: Interleukin-8 (IL8), CXCL8 (gene 3576); experiment: BSK_LPS_IL8: BioMAP Diversity Plus: LPS Assay for Interleukin-8 (IL8) Biomarker Activity (AID 2283078); details: primary human HUVEC with PBMC; actives raise or lower the signal
In short: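 Human umbilical vein endothelial cells co-cultured with PBMC, LPS-stimulated, exposed to compound for 24 h. IL-8 quantified by ELISA; fitted in both directions against DMSO, with SRB total-protein staining of parallel cultures for cytotoxicity.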

[12] = BSK_LPS_SRB: Viability Assessment in the BioMAP Diversity Plus: LPS Assay (AID 2283079); details: primary human HUVEC with PBMC;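 note: total protein by sulforhodamine B absorbance as a cytotoxicity measure; measured one day after compound addition; fitted in both directions against DMSO so loss or gain of signal counts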
In short: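 Co-culture of human umbilical vein endothelial cells and PBMC, read 24 h after dosing. Total protein by 0.1% SRB staining after 10% TCA fixation, absorbance at 560 nm; bidirectional fit against DMSO.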

[13] = read-out: Interleukin-1 alpha (IL1a), IL1A (gene 3552); experiment: BSK_LPS_IL1a: BioMAP Diversity Plus: LPS Assay for Interleukin-1 alpha (IL1a) Biomarker Activity (AID 2283080); details: primary human HUVEC with PBMC; actives raise or lower the signal
In short: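 Human umbilical vein endothelial cells co-cultured with PBMC and stimulated with LPS; IL-1a measured by ELISA 24 h after dosing. Bidirectional fitting against DMSO; cytotoxicity checked by SRB staining in parallel cultures.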

[14] = read-out: Monocyte Chemoattractant Protein-1 (MCP1), CCL2 (gene 6347); experiment: BSK_LPS_MCP1: BioMAP Diversity Plus: LPS Assay for Monocyte Chemoattractant Protein-1 (MCP1) Biomarker Activity (AID 2283081); details: primary human HUVEC with PBMC; actives raise or lower the signal
In short: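 Human umbilical vein endothelial cells co-cultured with PBMC, LPS-stimulated; secreted MCP-1 measured by ELISA 24 h after compound addition. Bidirectional curve fitting against DMSO baseline; SRB total-protein staining in parallel cultures for cytotoxicity.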

[15] = BSK_LPS_PGE2: BioMAP Diversity Plus: LPS Assay for Prostaglandin E2 (PGE2) Biomarker Activity (AID 2283082); details: primary human HUVEC with PBMC; actives raise or lower the signal;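 for AC50: secreted prostaglandin E2 measured by ELISA in LPS-stimulated co-culture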
In short: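 PGE2 release measured by ELISA in an LPS-activated co-culture of human umbilical vein endothelial cells and peripheral blood mononuclear cells, read at 24 h post-dosing. DMSO served as baseline for bidirectional curve fitting.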

[16] = read-out: Macrophage colony-stimulating factor (MCSF), CSF1 (gene 1435); experiment: BSK_LPS_MCSF: BioMAP Diversity Plus: LPS Assay for Macrophage colony-stimulating factor (MCSF) Biomarker Activity (AID 2283083); details: primary human HUVEC with PBMC; actives raise or lower the signal
In short: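 HUVEC–PBMC co-culture, M-CSF measured by ELISA 24 h after chemical dosing. Fitted in both directions relative to DMSO as negative control; overt cytotoxicity assessed by SRB total-protein staining in parallel cultures.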

[17] = read-out: Tissue Factor, F3 (gene 2152); experiment: BSK_LPS_TissueFactor: BioMAP Diversity Plus: LPS Assay for Tissue Factor Biomarker Activity (AID 2283084); details: primary human HUVEC with PBMC; actives raise or lower the signal
In short: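 Human umbilical vein endothelial cells co-cultured with PBMC were dosed with compound. Cell-surface CD142 was measured by ELISA 24 h later. Activity was fitted bidirectionally against DMSO, with SRB total-protein staining in parallel cultures for cytotoxicity.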

[18] = read-out: Tumor necrosis factor (Homo sapiens) (UniProt P01375); experiment: BSK_LPS_TNFa: BioMAP Diversity Plus: LPS Assay for Tumour Necrosis Factor alpha (TNFa) Biomarker Activity (AID 2283085); details: primary human HUVEC with PBMC; actives raise or lower the signal;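 for AC50: TNFa protein level quantified by ELISA in the co-culture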
In short: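 TNFa was quantified by ELISA in LPS-activated co-cultures of human endothelial cells and PBMC, 24 h post-dosing. Both increases and decreases versus DMSO were fitted.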

[19] = read-out: Intercellular Adhesion Molecule 1 (ICAM1), ICAM1 (gene 3383); experiment: BSK_KF3CT_ICAM1: BioMAP Diversity Plus: KF3CT Assay for Intercellular Adhesion Molecule 1 (ICAM1) Biomarker Activity (AID 2283067); details: primary human keratinocytes with fibroblasts; actives raise or lower the signal
In short: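 Human keratinocyte–foreskin fibroblast co-culture was treated for 24 h. Cell-surface ICAM-1 was quantified by ELISA, fitted bidirectionally relative to DMSO. Cytotoxicity was checked in parallel cultures by SRB total-protein staining.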

Measured: AC50

E-selectin (Homo sapiens), sequence (P16581 whole entry, looked up): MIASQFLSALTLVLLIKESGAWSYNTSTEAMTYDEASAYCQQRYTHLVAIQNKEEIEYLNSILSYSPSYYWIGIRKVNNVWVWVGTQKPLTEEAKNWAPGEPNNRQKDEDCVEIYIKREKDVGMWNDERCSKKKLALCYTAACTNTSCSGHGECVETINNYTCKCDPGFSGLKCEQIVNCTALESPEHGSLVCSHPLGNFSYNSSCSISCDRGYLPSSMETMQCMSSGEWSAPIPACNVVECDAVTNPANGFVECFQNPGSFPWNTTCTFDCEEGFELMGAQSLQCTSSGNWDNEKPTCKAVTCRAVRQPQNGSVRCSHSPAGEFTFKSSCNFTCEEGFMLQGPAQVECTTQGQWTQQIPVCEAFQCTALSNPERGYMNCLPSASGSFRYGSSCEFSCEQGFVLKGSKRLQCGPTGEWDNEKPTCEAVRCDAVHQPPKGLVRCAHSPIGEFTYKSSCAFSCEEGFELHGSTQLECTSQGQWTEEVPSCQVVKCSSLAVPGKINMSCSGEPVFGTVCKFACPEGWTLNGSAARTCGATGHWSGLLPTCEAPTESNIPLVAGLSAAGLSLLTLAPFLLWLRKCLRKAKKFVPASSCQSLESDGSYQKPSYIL
Tumor necrosis factor (Homo sapiens), sequence (P01375 whole entry, looked up): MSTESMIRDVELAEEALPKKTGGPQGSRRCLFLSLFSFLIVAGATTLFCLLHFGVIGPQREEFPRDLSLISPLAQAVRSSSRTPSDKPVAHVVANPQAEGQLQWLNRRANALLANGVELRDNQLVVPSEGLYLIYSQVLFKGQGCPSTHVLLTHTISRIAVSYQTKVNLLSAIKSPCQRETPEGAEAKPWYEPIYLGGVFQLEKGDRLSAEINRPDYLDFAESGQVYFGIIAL

CN(C)c1ccc(Cc2ccc(N(C)C)cc2)cc1
active: [11] 20 µM | [15] 5.6 µM
not listed: [19]
inactive: all other assays above

CC/C(=C\C(=N/O)C(N)=O)C(C)[N+](=O)[O-] (centres undefined)
not listed: [15] | [19]
inactive: all other assays above

C1N2CN3CN1CN(C2)C3
not listed: [11] | [13] | [15]
inactive: all other assays above

CC(C)=CCC/C(C)=C/CO
not listed: [11] | [15]
inactive: all other assays above

CC(C)=CCCC(C)CCO (centres undefined)
not listed: [19]
inactive: all other assays above

C=CCCCCCCCCC(=O)O
active: [18] 0.74 µM
not listed: [15] | [19]
inactive: all other assays above

COCCOCCOCCOC
not listed: [11] | [15]
inactive: all other assays above

CC(C)CCO
not listed: [7]
inactive: all other assays above

NC(=O)NO
not listed: [11] | [13] | [15] | [19]
inactive: all other assays above

O=C(O)c1cc(N=Nc2ccc(S(=O)(=O)Nc3ccccn3)cc2)ccc1O
not listed: [11] | [19]
inactive: all other assays above

COC(=O)c1ccccc1O
not listed: [11] | [15] | [19]
inactive: all other assays above

CC1(C)C(=O)N(Br)C(=O)N1Br
not listed: [11] | [13] | [19]
inactive: all other assays above

CC(C)=CCC/C(C)=C\CO
not listed: [6] | CD40, CD40 (gene 958) | [19]
inactive: all other assays above

CC[C@H]1CC[C@H](NCc2cc3c(cc2OC)[C@H]2C[C@H]2C(=O)N3C)[C@H](c2ccccc2)N1
not listed: [11] | [13] | [19]
inactive: all other assays above

CCOC(=O)CC(CC(=O)OCC)(OC(C)=O)C(=O)OCC
not listed: [11] | [19]
inactive: all other assays above

CCn1nc(Cc2ccccc2)cc1C1CCN(C[C@H]2C[C@H](N(C)[C@@H](C(=O)O)C(C)C)C[C@@H]2c2cccc(F)c2)CC1
not listed: [13] | [19]
inactive: all other assays above

CC1=CC(=O)CC(C)(C)C1
not listed: [11] | [13] | [15] | [19]
inactive: all other assays above

Nc1nc2ncc(CNc3ccc(C(=O)N[C@@H](CCC(=O)O)C(=O)O)cc3)nc2c(=O)[nH]1
not listed: [11] | [13] | [15] | [19]
inactive: all other assays above

COc1ccc(/C=C/S(=O)(=O)NC(=O)c2ccc(C)cc2Cl)cc1
active: [2] 32.6 µM | [4] 8.09 µM
not listed: [13] | [19]
inactive: all other assays above

Reference: PubChem BioAssay (EPA / NIEHS)
